D2 ag-1 – agonists of human D2 dopamine receptor | HEK293 T-REx D2 cells, calcium flux agonist mode | activation, % at 2 µM | 340,000 compounds, 0.53% hits | AID 485358;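 active = activation over 3 SD above normal in the single-dose calcium agonist read, cut at about 30% in these data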; also: 0% is about no effect
Target sequence (P14416 whole entry, looked up): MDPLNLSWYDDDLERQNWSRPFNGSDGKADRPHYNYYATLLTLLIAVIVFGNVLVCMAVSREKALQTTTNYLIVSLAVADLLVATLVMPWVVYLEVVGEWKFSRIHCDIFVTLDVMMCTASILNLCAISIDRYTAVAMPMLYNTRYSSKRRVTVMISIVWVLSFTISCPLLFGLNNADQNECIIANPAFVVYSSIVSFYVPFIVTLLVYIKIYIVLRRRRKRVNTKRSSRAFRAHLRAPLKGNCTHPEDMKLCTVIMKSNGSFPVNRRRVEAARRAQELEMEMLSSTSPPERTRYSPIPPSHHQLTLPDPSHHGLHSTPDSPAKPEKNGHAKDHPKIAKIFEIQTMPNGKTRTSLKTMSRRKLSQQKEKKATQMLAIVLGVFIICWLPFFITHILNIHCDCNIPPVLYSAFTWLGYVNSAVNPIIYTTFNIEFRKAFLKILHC
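Calcium-flux readout, 1 cycle/sec over 180 s following compound pin transfer, in inducible HEK293 Trex D2 cells (force-coupled); dopamine controls included. Positive calcium responses during this window marked compounds as potential agonists.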
D2 ag-2 – agonists of human D2 dopamine receptor (beta-arrestin); DiscoveRx PathHunter D2 beta-arrestin, luminescence, 90 min; 100% = 57 uM dopamine signal; P14416; activation, % (concentration not given with the values); AID 624465; 360,000 compounds, 0.084% hits; in the data active = activation above about 40%
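Agonist mode: compounds alone added to overnight-plated D2 PathHunter cells for 90 min at 37 C, with 57 uM final dopamine (EC100) defining full response. Beta-arrestin recruitment detected by chemiluminescent reagent, read after 1 h at ambient temperature.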
D2 PAM-1 – positive allosteric modulators of human D2 dopamine receptor. P14416. HEK293 T-REx D2, calcium flux, EC20 dopamine potentiation. potentiation, % at 10 µM. 340,000 compounds, 0.34% hits;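 active = potentiation over 3 SD above the plate norm, cut at about 30% in these data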; also: 0% is about no effect
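Potentiation of an EC20 dopamine calcium response measured kinetically over 180 s, after a preceding 180 s compound-only read flagging agonists. Cells: inducible Hek293 Trex D2 line, 4000/well, cultured overnight at 30 C before dye loading.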
D2 antagonist – D2 dopamine receptor (human) antagonism; 340,000 compounds, 2% hits; inhibition, % at 10 µM; HEK293 TREx D2 cells, calcium flux, dopamine EC80; P14416; in the data active = inhibition above about 30%; inactive = below that, where a call was filed; also: 0% is about no effect
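Antagonism is scored as inhibition of an EC80 dopamine-evoked calcium signal in a force-coupled, tetracycline-inducible HEK293 T-REx D2 line, with compound present 180 s before agonist.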
D2 PAM-2 – positive allosteric modulators of human D2 dopamine receptor. potentiation, % (no concentration beside the values). P14416. DiscoveRx D2 beta-arrestin cells, luminescence, 90 min; 100% = 57 uM dopamine signal. 360,000 compounds, 0.23% hits; in the data active = potentiation above about 50%
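PathHunter beta-arrestin assay in DiscoveRx D2 cells. Compounds were added with an EC20 of dopamine (50 nM final) for 90 min at 37 deg C. Luminescence was read 1 h after detection reagent, with 57 uM dopamine as the EC100 control.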
The depositor's hits bear a star; ? = inconclusive; · = not tested or not shown; ! = not active in a repeat. A selection: hits, their analogues and other compounds. The true share with any hit is near 2.4%.

SMILES	D2 ag-1	D2 ag-2	D2 PAM-1	D2 antagonist	D2 PAM-2
COc1ccc(S(=O)(=O)N2CCC(C(=O)NCCN3CCOCC3)CC2)cc1OC	0	-8	-4	-9	-6
COCCNC(=O)CN(C(=O)c1ccc(N2CCCC2)nc1)c1ccc(Cl)cc1	0	-4	34*	4	-2
Cc1ccccc1N(CC(=O)N/N=C/c1ccc(Cl)cc1)C(=O)c1ccccc1	-1	0	5	-12	3
CN(C)/C=C1\Oc2ccc3ccccc3c2C1=O	-3	2	7	-5	-3
CCOC(=O)C1=CC[C@@H](c2cccc(C)c2)N(S(=O)(=O)c2ccc(C)cc2)[C@H]1C(=O)OCC	0	-2	-4	6	-5
CN(C)N=Nc1ccc(S(=O)(=O)NC(=O)Cc2ccccc2)cc1	0	6	10	12	-1
CC1(C)NC(=O)N(CNc2cc(Cl)ccc2Cl)C1=O	-1	-1	-3	0	0
OC(COc1cc(Cl)c(Cl)cc1Cl)CN1CCN(c2ncccn2)CC1 (configuration not stated)	26	11	-22	37*	-31
Cc1noc(C)c1S(=O)(=O)N1CCN(c2ccccc2)CC1	1	-7	0	38*	-7
CN(CC(O)CN1CCOCC1)S(=O)(=O)O (configuration not stated)	1	-2	4	34*!	-5
COc1cccc(/C(O)=C2/C(=O)C(=O)N(c3ccccn3)C2c2ccc(OC)c(OC)c2)c1 (configuration not stated)	1	0	-9	32*	3
CCc1noc(C)c1C(=O)NNC(=O)c1ccccc1	0	-3	-8	-11	0
Clc1ccc(Cn2nnc3ccccc32)cc1	0	-3	12	2	-4
CCOC(=O)C1=C[C@@H](C(C)(C)C)N(S(=O)(=O)c2ccc(C)cc2)[C@H]1c1ccccc1	·	-4	·	·	-5
Cc1ccc(NC(=O)CN2CCCCCC2)cc1Br	4	0	-31	42*	-7
Cc1ccc(C)c(SCC(=O)Nc2cc(S(=O)(=O)N3CCOCC3)ccc2C)c1	0	-5	-5	53*	-2
O=C(NCCS(=O)(=O)N1CCN(c2ccc(F)cc2)CC1)c1ccco1	0	-4	-13	33*	-7
COc1ccc(/C=C/CN2CCCC(CCC(=O)NCc3ccc(F)c(F)c3)C2)cc1 (configuration not stated)	0	-1	-15	-45	-15
COC(=O)Nc1nnc(/C=C/c2ccc(OC)cc2)s1	2	3	1	31*	9
COc1cccc(-c2nn(C)c3sc(C(=O)NCc4ccco4)cc23)c1	0	-3	-17	36*	-28
CCCCn1c2ccc(F)cc2c2nnc(SCCN3CCOCC3)nc21	0	5	-4	8	-12
COc1ccc(NC(=O)CSc2nc(-c3ccc(C)cc3)cc(C(F)(F)F)c2C#N)cc1	·	0	31*	·	-4
O=C(Nc1nnc(S(=O)(=O)N2CCOCC2)s1)c1ccccc1Br	-1	2	-3	-10	0
CN(C)S(=O)(=O)c1cccc(NC(=O)CCSc2ccc(Cl)cc2)c1	1	-2	-20	33*	-25
Cc1ccc(-c2ccc(CCC(=O)O)n2C(C)C)cc1	0	-2	16	33*	-7
SMILES	D2 ag-1	D2 ag-2	D2 PAM-1	D2 antagonist	D2 PAM-2
COc1ccc(OCc2cc(C(=O)N(C)CC3CCCCO3)no2)c(Cl)c1 (configuration not stated)	-1	-4	-5	2	-14
CC1CC(C)CN(CCCNC(=O)c2ccc3c(c2)NC(=O)C(N2CCCCC2)S3)C1 (configuration not stated)	1	-4	-29	88*	-31
Cc1nc(C)c(-c2ccc(SCC(=O)Nc3ccccc3F)nn2)s1	0	·	2	·	·
COc1cccc(N2CCN(c3ncnc4c3cnn4-c3ccc(C)cc3C)CC2)c1	0	87*	-8	23	25
CCCCSCCCNC(=O)c1ccc2c(c1)N(CC)C(=O)c1ccccc1S2=O (configuration not stated)	1	-2	-28	30*	-20
CCCCCn1c(=N)n(CC(O)COc2ccccc2OC)c2ccccc21 (configuration not stated)	-1	-4	-10	32*!	-3
O=C(Nc1cccc(F)c1)Nc1ccccn1	0	-4	-23	87*	-10
O=C(CNC(=O)c1ccccc1F)OCc1cc(=O)n2nc(C3CC3)sc2n1	-1	·	-8	·	·
CCN1C(=O)[C@H]2[C@@H](c3ccc(-c4ccc(F)cc4)c(OC)c3)N3CCC[C@@]3(C(=O)OC)[C@H]2C1=O	0	-5	-22	-3	-9
CCOC(=O)N1CCN(CCC(=O)Nc2ccccc2OC)CC1	2	-1	-6	50*	-12
CN1/C(=C\C=C2/SC(=S)NC2=O)C(C)(C)c2ccccc21	41*	-11	-8	16	-14
CC(C)(C)c1ccc(C(=O)O/N=C(\N)c2ccccc2)cc1	1	40*	-4	27	19
CCN(CC)S(=O)(=O)c1cc(C(=O)OCC(=O)NC2CCCc3ccccc32)ccc1C (configuration not stated)	0	-3	4	37*	-17
CCSc1nc2ccccc2n1CC(=O)OC	0	-4	0	-6	-6
CC(C)(C)c1ccc(C2=NC(=O)C(CC(=O)O)S2)cc1 (configuration not stated)	0	-6	4	14	-30
O=C(CCn1c(=O)oc2ccccc21)Nc1cccc(Cl)c1	-1	-3	0	9	-9
O=C(CSc1nc2ccccc2c(=O)[nH]1)Nc1ccc(C(=O)O)cc1	4	-6	0	-23	0
COc1c(O)c(O)c2oc(-c3ccccc3)cc(=O)c2c1OC	0	8	14	-5	?

Screening data (PubChem)
